Laboratory results from the supplement of paper PMC11732987, “Enantioselective OTUD7B fragment discovery through chemoproteomics screening and high-throughput optimisation” (Communications Chemistry, 2025).

Tests used:
Assay in all cases: log2 ratio of Biotin-Ahx-Ub-VS probe labelling (fragment/DMSO); higher = less target engagement (more negative = stronger competition), active = hit call of the paper (q ≤ 0.05, log2 ratio ≤ -1)
Conditions in all cases: compound concentration: 200 uM; treatment time: 3 h
ALG13 = target: T1, ALG13 (UniProt Q9NP73)
T1 sequence (whole entry): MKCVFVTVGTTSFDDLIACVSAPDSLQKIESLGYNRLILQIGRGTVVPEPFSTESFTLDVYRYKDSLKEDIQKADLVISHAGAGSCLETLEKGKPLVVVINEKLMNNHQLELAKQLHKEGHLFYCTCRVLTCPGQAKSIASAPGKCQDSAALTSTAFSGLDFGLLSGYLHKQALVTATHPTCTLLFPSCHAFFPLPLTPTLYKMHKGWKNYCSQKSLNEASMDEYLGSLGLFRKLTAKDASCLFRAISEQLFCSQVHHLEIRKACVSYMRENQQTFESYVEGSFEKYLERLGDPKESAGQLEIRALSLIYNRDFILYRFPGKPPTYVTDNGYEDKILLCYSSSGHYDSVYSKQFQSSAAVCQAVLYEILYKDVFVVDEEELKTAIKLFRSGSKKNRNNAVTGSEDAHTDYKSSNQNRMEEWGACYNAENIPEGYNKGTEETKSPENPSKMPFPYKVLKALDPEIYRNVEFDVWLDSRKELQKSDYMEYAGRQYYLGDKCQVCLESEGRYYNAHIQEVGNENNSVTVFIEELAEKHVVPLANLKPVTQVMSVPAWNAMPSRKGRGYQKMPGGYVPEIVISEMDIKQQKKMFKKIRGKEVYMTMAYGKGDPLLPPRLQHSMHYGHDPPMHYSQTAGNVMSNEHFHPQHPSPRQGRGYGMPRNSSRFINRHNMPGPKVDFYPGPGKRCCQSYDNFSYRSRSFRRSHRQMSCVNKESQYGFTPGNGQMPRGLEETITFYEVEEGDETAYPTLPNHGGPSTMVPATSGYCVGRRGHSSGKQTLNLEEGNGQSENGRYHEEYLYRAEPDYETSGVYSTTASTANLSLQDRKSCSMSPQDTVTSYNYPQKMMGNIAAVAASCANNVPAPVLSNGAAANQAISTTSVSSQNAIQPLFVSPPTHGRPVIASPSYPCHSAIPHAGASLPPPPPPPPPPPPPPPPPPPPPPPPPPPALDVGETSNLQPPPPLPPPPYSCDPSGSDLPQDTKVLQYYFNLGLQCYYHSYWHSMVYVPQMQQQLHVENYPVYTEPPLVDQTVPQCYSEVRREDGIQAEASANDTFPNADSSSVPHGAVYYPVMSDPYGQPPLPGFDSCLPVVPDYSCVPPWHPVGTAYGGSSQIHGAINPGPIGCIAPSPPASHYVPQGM
How it was run: (§1)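 HEK293T lysate, 495 µg per sample in Tris/CHAPS/IGEPAL buffer with protease inhibitors, was treated in triplicate with fragment at 200 µM or vehicle for 3 h and then with Biotin-Ahx-Ub-VS at 0.5 µM final for 1 h. Labelled DUBs were NeutrAvidin-enriched, digested with LysC and trypsin, and run by diaPASEF LC-MS/MS. Spectronaut label-free quantities were global-median-normalised, and values are average log2 fragment/vehicle ratios by unpaired t-test on proteins with ≥2 unique peptides.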

ATXN3 = ATXN3 (UniProt P54252)
How it was run: as §1

BAP1 = target: T2, BAP1 (UniProt Q92560)
T2 sequence (whole entry): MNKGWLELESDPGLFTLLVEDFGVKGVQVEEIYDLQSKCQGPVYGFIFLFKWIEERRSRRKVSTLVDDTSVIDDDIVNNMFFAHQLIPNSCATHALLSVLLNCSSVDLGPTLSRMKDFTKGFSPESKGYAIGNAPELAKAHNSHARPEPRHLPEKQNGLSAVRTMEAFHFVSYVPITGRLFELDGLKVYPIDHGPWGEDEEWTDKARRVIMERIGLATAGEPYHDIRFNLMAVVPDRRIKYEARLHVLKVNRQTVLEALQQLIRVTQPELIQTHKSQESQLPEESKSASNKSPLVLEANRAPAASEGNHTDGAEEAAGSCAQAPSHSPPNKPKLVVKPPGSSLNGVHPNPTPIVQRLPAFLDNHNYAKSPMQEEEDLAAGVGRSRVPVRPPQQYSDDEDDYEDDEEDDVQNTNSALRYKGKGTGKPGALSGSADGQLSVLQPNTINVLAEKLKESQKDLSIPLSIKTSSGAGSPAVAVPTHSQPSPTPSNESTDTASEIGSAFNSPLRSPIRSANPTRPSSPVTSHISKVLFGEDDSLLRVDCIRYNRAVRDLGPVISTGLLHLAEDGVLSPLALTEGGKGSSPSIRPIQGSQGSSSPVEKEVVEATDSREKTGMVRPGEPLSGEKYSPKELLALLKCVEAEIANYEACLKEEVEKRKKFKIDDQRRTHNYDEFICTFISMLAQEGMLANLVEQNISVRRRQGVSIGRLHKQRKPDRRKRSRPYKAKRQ
How it was run: as §1

EIF3F = EIF3F (UniProt O00303)
How it was run: as §1

EIF3H = EIF3H (UniProt O15372)
How it was run: as §1

FAM105A = target: T3, FAM105A (UniProt Q9NUU6)
T3 sequence (whole entry): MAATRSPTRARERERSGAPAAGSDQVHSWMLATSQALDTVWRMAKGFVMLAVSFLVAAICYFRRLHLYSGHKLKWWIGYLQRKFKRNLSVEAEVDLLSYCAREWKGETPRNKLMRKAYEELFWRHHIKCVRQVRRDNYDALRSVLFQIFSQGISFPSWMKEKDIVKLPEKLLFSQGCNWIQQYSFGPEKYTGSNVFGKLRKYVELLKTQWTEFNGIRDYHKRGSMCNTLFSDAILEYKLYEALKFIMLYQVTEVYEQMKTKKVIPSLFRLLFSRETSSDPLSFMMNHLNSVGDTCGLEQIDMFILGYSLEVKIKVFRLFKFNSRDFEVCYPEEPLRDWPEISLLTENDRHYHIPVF
How it was run: as §1

OTUB1 = OTUB1 (UniProt Q96FW1)
How it was run: as §1

OTUD4 = target: T4, OTUD4 (UniProt Q01804)
T4 sequence (whole entry): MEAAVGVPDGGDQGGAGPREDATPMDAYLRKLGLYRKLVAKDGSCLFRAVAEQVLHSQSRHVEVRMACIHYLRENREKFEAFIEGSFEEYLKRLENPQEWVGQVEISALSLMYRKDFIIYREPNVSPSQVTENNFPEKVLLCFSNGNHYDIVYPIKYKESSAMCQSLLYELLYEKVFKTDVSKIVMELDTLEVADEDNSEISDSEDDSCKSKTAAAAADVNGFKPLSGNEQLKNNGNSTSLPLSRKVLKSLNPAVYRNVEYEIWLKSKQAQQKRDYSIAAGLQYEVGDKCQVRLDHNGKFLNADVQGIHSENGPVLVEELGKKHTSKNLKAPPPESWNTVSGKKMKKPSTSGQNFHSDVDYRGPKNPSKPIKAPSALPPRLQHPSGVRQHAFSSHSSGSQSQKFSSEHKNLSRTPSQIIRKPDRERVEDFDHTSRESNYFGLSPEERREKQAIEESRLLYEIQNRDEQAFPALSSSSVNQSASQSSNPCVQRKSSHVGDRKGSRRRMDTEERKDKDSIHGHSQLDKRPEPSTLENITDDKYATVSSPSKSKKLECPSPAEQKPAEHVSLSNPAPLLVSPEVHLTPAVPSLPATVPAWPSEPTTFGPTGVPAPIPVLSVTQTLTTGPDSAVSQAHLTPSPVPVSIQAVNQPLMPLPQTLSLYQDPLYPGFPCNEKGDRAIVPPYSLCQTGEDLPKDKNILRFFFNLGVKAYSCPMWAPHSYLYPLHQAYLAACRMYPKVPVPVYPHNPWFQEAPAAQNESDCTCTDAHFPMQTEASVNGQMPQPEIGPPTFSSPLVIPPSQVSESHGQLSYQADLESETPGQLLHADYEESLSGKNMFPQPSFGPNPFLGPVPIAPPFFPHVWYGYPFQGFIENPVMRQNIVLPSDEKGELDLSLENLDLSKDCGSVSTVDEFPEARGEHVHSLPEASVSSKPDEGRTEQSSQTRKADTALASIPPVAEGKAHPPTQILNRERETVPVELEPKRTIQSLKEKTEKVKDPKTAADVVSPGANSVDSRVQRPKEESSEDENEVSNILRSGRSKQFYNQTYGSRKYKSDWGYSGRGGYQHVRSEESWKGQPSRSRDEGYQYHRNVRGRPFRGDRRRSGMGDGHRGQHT
How it was run: as §1

OTUD5 = target: T5, OTUD5 (UniProt Q96G74)
T5 sequence (whole entry): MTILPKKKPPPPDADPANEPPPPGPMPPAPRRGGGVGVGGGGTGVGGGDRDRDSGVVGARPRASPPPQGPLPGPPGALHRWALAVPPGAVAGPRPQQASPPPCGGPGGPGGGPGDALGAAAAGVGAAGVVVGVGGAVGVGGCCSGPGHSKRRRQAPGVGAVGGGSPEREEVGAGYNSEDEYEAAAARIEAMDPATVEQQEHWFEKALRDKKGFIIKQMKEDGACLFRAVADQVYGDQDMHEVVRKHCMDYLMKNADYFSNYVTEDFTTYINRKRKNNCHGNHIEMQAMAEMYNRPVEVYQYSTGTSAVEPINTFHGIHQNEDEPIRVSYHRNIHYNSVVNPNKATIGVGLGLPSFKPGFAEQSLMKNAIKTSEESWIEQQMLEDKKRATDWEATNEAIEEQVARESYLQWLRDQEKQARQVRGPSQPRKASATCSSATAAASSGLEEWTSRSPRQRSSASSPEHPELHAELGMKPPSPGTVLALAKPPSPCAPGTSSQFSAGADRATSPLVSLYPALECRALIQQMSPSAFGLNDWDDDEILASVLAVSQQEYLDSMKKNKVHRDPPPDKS
How it was run: as §1

Measured: log2 ratio of Biotin-Ahx-Ub-VS probe labelling

Sequence of EIF3F (O00303 whole entry): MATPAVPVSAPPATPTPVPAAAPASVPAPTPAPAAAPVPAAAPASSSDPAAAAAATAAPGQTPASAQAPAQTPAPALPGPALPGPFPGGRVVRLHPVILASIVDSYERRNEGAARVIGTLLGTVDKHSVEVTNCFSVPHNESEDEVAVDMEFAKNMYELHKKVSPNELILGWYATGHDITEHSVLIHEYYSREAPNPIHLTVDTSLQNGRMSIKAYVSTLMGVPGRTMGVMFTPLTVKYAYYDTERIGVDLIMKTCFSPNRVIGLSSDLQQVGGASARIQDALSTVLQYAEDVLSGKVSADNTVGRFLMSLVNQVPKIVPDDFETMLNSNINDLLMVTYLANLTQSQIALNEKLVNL
Sequence of OTUB1 (Q96FW1 whole entry): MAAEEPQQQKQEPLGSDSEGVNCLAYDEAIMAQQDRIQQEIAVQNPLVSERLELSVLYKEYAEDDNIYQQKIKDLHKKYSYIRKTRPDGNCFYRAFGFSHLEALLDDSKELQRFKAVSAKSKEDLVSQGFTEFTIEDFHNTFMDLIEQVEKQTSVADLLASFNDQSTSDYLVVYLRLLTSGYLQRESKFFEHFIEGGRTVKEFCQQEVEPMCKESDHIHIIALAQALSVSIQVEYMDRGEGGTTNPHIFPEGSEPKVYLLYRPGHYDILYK
Sequence of ATXN3 (P54252 whole entry): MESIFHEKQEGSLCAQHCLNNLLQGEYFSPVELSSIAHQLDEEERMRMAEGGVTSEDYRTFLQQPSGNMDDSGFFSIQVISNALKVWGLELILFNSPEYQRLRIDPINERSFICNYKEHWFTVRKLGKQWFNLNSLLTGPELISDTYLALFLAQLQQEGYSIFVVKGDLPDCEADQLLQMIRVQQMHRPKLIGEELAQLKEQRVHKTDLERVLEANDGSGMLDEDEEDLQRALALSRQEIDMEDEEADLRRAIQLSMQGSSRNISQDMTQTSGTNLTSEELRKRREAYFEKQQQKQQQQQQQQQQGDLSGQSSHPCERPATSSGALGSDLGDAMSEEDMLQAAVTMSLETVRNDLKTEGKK
Sequence of EIF3H (O15372 whole entry): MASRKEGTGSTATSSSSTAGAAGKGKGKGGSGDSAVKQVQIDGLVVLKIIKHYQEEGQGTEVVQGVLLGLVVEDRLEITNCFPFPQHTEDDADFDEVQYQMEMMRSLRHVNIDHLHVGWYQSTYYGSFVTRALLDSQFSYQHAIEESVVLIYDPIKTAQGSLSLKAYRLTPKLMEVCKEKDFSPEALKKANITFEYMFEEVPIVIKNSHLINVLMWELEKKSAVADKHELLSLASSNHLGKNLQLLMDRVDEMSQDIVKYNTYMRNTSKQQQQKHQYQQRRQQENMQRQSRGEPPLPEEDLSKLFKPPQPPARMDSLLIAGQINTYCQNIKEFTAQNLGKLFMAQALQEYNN

O=C(CCl)NCCc1ccc2c(c1)OCCO2
active: BAP1 -1.7
inactive: ALG13 -0.0432 | ATXN3 -0.16 | EIF3F -0.184 | EIF3H 0.186 | FAM105A 0.307 | OTUB1 -0.173 | OTUD4 -0.539 | OTUD5 -0.693
